About 83,000 compounds went through this panel and 20% of them were active in at least one assay; those are over-represented in the sample as a whole.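 Step 1: grow cells in 96-well plates. Step 2: add test compound at a single concentration. Step 3: incubate 48 h. Step 4: record percent growth.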 Unmarked numbers belong to inactive results. The source made the active and inactive calls. How the source made its calls: active means growth percent below 10; inactive means the rest.
These molecules were tested on SR leukemia (assay: NCI-60 one-dose screen, 48 h (100 = growth as untreated, 0 = no growth, -100 = all killed)). Details: 10 µM unless noted.

SMILES	growth
CCCCNc1ccc2c3c(cccc13)C(=O)N(c1cccc(-c3nn(-c4ccccc4)cc3-c3nc4ccccc4s3)c1)C2=O	95.5%
COc1ccc(-c2cc(-c3cc(OC)c(OC)c(OC)c3)[nH]c(=O)c2C#N)cc1	80.8%
COc1cc(C2CC(c3ccc(Cl)cc3)=Nc3c(N)nc(N)nc3N2)ccc1Oc1nc(Nc2ccc(F)cc2)nc(N(C)C)n1 (configuration not stated)	-47.5% (active)
O=C(O)CC1S/C(=N/N=C/c2nc3ccccc3s2)NC1=O (configuration not stated)	79.8%
Cc1ccc(S(=O)(=O)N(CCn2ccnc2[N+](=O)[O-])CCn2ccnc2[N+](=O)[O-])cc1	94.2%
N#CCc1nnc(NC(=O)c2ccc(-n3c(=O)[nH]c4ccccc4c3=O)cc2)s1	93.4%
O=C(N/N=C/c1ccc(Br)o1)c1[nH]c2ccc(Br)cc2c1-c1ccccc1	5.02% (active)
COc1ccc(N=Nc2c(N)nn3c(-c4ccc([N+](=O)[O-])cc4)ccnc23)cc1	98.2%
Cn1cc(-c2cc(N)n3nc(-c4c[nH]c5ccc(Cl)cc45)cc3n2)c2cc(Br)cnc21	-40.9% (active)
CN1C(=O)C2(C(C#N)=C(c3ccc(Cl)cc3)Nc3c2c(-c2ccccc2)nn3-c2ccccc2)c2ccccc21 (configuration not stated)	29.6%
Cc1nn(-c2ccccc2)c2nc(C)n(C(=O)N/N=C/c3ccccc3)c(=O)c12	115%
CN1CCN(CCS(=O)(=O)Nc2cc(-c3ccc4ncnc(Nc5ccc(F)c(Cl)c5)c4c3)cnc2Cl)CC1	-45.4% (active)
